# Six1-Eya2 blk: Six1/Eya2 interaction inhibition; Q15475+O00167; AlphaScreen GST-Six1/His-Eya2 binding, biochemical; stronger effect = lower value; activity change, % (concentration not given with the values); 360,000 compounds, 0.56% hits; in the data active means activity change below about -65%; inconclusive means mostly about -30% to -63%; further: on the % scale 0 is the no-effect control and ±100 the full control effect
#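 AlphaScreen luminescence read after one hour at 37 °C in darkness. Pin-transferred compounds met GST-Six1 and His-Eya2 protein (5X stock 250 nM/500 nM) plus glutathione donor and Ni-chelate acceptor beads (5X, 50 ug/mL).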
# HP1b chromo inh: inhibitors of HP1-beta chromodomain binding to methylated histone tails; P83916; AlphaScreen HP1-beta / biotin-H3K9me3 peptide binding; Potency, µM (series often up to 114 µM), inactives show top-dose activity change, negative = inhibition, most hits filed as inhibitors; 390,000 compounds, 0.56% hits; further: potency means the concentration at half of the fitted maximal effect; nearly all actives have a fitted effect of over 70% in size
# Target sequence (P83916 whole entry, looked up): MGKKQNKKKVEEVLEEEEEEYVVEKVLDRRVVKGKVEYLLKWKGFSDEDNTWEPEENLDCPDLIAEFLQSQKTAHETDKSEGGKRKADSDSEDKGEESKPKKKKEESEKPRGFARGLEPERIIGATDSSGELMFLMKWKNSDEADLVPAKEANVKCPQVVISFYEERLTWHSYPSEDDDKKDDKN
#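 HP1-beta protein (50 nM final) preincubated 30 min at room temperature with biotinylated H3(1-18)K9me3 peptide (50 nM) in PBS pH 7.4, 0.01% Tween-20, then compound added for 30 min. AlphaScreen streptavidin donor/nickel chelate acceptor beads (10 ug/mL final), 30 min dark, luminescence read.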
# G9a block: G9a (human) methyltransferase inhibition | Q96KQ7 | G9a H3K9 monomethylation, AlphaScreen, 2 h | Potency, µM (highest dose often 102 µM), for inactives: top-dose activity, negative = inhibition, hits mostly inhibitors | 350,000 compounds, 8.8% hits | AID 504332; further: potency means the concentration at half of the fitted maximal effect; on the % scale 0 is the no-effect control and ±100 the full control effect; nearly all actives have a fitted effect of over 75% in size
# Target sequence (Q96KQ7 913-1193 limits assumed): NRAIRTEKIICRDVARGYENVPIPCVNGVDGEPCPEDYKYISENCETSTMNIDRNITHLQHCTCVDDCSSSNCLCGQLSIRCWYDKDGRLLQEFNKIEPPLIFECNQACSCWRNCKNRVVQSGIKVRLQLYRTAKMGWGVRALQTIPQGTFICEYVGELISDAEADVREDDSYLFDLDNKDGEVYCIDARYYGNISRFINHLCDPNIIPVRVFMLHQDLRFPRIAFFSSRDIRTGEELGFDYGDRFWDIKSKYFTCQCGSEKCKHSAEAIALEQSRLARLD
#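 G9a (20 nM) was preincubated 15 min with compound, then reacted 2 h at room temperature with 500 nM biotin-H3K9 peptide and 20 µM SAM. Monomethyl-H3K9 detected by AlphaScreen using anti-H3K9me1 antibody.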
# JMJD2A Tudor inh: inhibitors of human JMJD2A Tudor domain; Potency, µM (highest dose often 114 µM), without a hit: at the top dose activity change, negative = inhibition, actives largely listed as inhibitors; AlphaScreen JMJD2A-Tudor / H3K4me3 peptide binding; AID 504339; 390,000 compounds, 4.4% hits; further: potency means the concentration at half of the fitted maximal effect; on the % scale 0 is the no-effect control and ±100 the full control effect; nearly all actives have a fitted effect of over 50% in size
# BAZ2B block: blocks human BAZ2B. Q9UIF8. AlphaScreen BAZ2B-H3K14Ac peptide displacement. Potency, µM (titrated, usually from 114 µM), for inactives: at the highest dose activity change, negative = inhibition, usual class: inhibitors. 360,000 compounds, 4.4% hits. AID 504333; further: potency means the concentration at half of the fitted maximal effect; on the % scale 0 is the no-effect control and ±100 the full control effect; nearly all actives have a fitted effect of over 60% in size
#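 BAZ2B 50 nM plus b-H3(5-23)K14Ac 50 nM, PBS pH 7.4/0.01% Tween-20, 30 min RT; compound added (max 110 uM), 30 min RT; streptavidin donor/Ni-chelate acceptor beads 10 ug/mL final, 20 min dark; AlphaScreen read.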
# CtBP-E1A blk: inhibitors of CtBP/E1A interaction; AlphaScreen GST-E1A/His-CtBP binding, 1536-well; stronger effect = lower value; activity change, % (concentration not given with the values); 340,000 compounds, 0.49% hits; in the data active means activity change below about -65%; inconclusive means mostly about -30% to -63%; further: on the % scale 0 is the no-effect control and ±100 the full control effect
#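 In 5 uL wells, 23 nL compound meets equimolar GST-E1A and His-CtBP (5X stock 125 nM each) for 2 h, 37 °C. Beads (5X, 50 ug/mL) then 1 h, 37 °C, dark.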
# Numbers without * were called inactive; ? = inconclusive; · = no result shown; [ ] = dose if it differs, or a comment. This is a sample that favours compounds with a hit; in the whole collection about 10% have one here. Unless noted, the call rests on the fitted dose curve; in most records, active means well fitted inhibition curve with a large enough effect; inconclusive means small, poorly fitted or top-dose-only effect; inactive means no such curve, though single readings can be large or run the other way.
SMILES,Six1-Eya2 blk,HP1b chromo inh,G9a block,JMJD2A Tudor inh,BAZ2B block,CtBP-E1A blk
CC(NC(=O)c1cn(C)c2ccc(S(=O)(=O)N3CCCC3)cc2c1=O)c1ccccc1 (configuration not stated),3.7,42.5%,11.7%,-12.4%,-3.4%,-10.9
CC(C)=CCCC(C)=CCN1C(=O)CN(C)C1=O,1.2,·,·,·,·,3.1
CC(=O)Oc1ccc(Cl)cc1/C=C/c1ccc2ccccc2n1,23.6,222.8%,104.1%[59 µM],73.8%,58.5%,0.0
CN(C(=O)CSc1nc2cc(C(=O)O)ccc2c(=O)n1Cc1ccccc1)C1CCS(=O)(=O)C1 (configuration not stated),-1.7,18.8%,50.1µM*,-15.9%,-4.5%,·
CCOc1ccc(NC(C)=O)cc1,-3.4,20.9%,23.6%[21.5 µM],-7.2%,-0.3%,6.6
COc1cccc(C(=O)CC2(O)C(=O)N(Cc3ccccc3)c3ccccc32)c1 (configuration not stated),·,3.6%,-22.7%[59 µM],-21.1%,-31.5%,·
CCOc1ccc(-n2cc(-c3ccc(OC)c(OC)c3)[nH]c2=S)cc1,-13.1,?,2.51µM*,11.2µM*,·,-17.1
COc1ccc(OCCC(=O)NCCN2CCOCC2)cc1,3.7,24.4%,56.2µM*,-17.9%,-12.6%,12.6
CCC(C)[C@H](NC(=O)Nc1cccc(Br)c1)C(=O)OC (some centres not stated),10.4,22.7%,20.2%[59 µM],-10.6%,-3.5%,5.5
COc1cccc(CNC(=O)CNS(=O)(=O)c2ccc3nc(C)sc3c2)c1,·,56.2%,-5.6%[59 µM],-10.7%,8.2%,·
Cc1ccc(NC(=O)c2nc(S(C)(=O)=O)ncc2N(Cc2ccccc2)Cc2ccco2)c(C)c1,·,37.0%,-0.7%[59 µM],-6.6%,-1.8%,·
CCC(=O)NC(c1ccco1)c1cc(Cl)c2ccccc2c1O (configuration not stated),·,14.6%,-0.6%[0.501 µM],-25.2%,-33.0%,·
COc1ccc(SN=C2C(C)=CC(=O)C=C2C)cc1,-15.8,?,15.8µM*,?,?,-12.2
Cc1cc(C)c2c(CC(=O)N(Cc3ccc(N(C)C)cc3)Cc3ccco3)coc2c1,·,?,11.2µM*,12.6µM*,10µM*,·
COc1cccc(N2CCN(C(=O)c3c(C)oc4ncnc(N5CCCCC5)c34)CC2)c1,·,-1.7%,-19.0%[59 µM],-2.6%,-35.3%[57.1 µM],·
Cc1ccc(-n2nc(C(=O)N(C)c3ccccc3Cl)c3c4ccccc4n(C)c3c2=O)cc1,·,-1.7%,-27.2%[59 µM],-27.7%,·,·
CCc1ccc(NC(=O)c2ccc(CN3C(=O)C(C)=C(c4ccc(C)cc4)S3(=O)=O)cc2)cc1,·,-16.9%,5.7%[59 µM],-22.0%,-2.0%,·
Cc1cc(C)c(C(=O)CSc2nnc(N)s2)c(C)c1,1.0,-19.6%,25.1µM*,-21.9%,-7.3%,-0.1
COc1cc(OC)c2ccc(=O)oc2c1C(CCN1CCCCC1)c1ccc(N(C)C)cc1 (configuration not stated),-16.7,-32.5%,?,35.5µM*,39.8µM*,-20.1
O=C(Cn1cc(S(=O)(=O)Cc2cccc(Cl)c2)c2ccccc21)NCCc1ccccc1,·,17.6%,2.5%[59 µM],-5.3%,-4.0%,·
CCC1=NN2C(=N)/C(=C/c3cc(C)n(Cc4ccccc4)c3C)C(=O)N=C2S1,-6.7,-10.9%,-3.7%,-19.1%,-14.2%,3.3
Cc1cc2n(n1)SC(Nc1ccccc1)N2 (configuration not stated),-0.6,?,1.78µM*,7.94µM*,-33.4%,4.8
O=c1c2c([nH]c3ccccc13)CCCC2,-3.5,22.1%,-2.2%[59 µM],-1.4%,3.9%,2.0
CCN1CCN(c2ccc(S(=O)(=O)N3CCCCC3)cc2NC(=O)Cc2ccccc2)CC1,4.9,-8.3%,6.31µM*,?,-8.2%,1.2
CCN(CC)CCCN1C(=O)C(O)=C(C(=O)c2ccco2)C1c1ccc(C)o1 (configuration not stated),-11.4,15.5%,·,?,·,3.1
SMILES,Six1-Eya2 blk,HP1b chromo inh,G9a block,JMJD2A Tudor inh,BAZ2B block,CtBP-E1A blk
COc1cc(C(=O)N2CCN(C(=O)c3cccc4ccccc34)CC2)cc(OC)c1OC,-2.2,-4.0%,16.7%,-18.0%,-12.0%,6.6
Cc1nc(-c2ccccn2)nc(SCC(=O)N2CCOCC2)c1Cl,-3.6,1.9%,20µM*,-14.7%,4.9%,·
COc1ccc(Nc2ccc(C(F)(F)F)cc2[N+](=O)[O-])cn1,?,?,?,56.2µM*,39.8µM*,?
Cc1sc2nc(CSc3nnc(Cc4cccs4)n3C3CCCCC3)[nH]c(=O)c2c1C,0.9,36.6%,44.7µM*,-20.9%,11.6%,-0.2
CC(C)COC(=O)Nc1nnc(Cc2ccccc2)s1,0.0,-3.9%,-11.6%,17.8µM*,-5.8%,-3.7
C[N+](C)(C)CCCN1C(=O)CCCC1=O,7.3,16.2%,-52.7%,56.2µM*,?,1.6
COc1ccc(N2CCN(c3cc(C)c4ccc(O)cc4n3)CC2)cc1,-25.3,15.8%,?,?,44.7µM*,-3.6
O=S(=O)(c1ccc(F)cc1)N1CCN(c2nc(-c3ccc(F)cc3)nc3cc(Cl)ccc23)CC1,·,26.7%,·,-9.6%,·,·
Cn1c(Cc2cccc3ccccc23)nnc1SCc1ccc([N+](=O)[O-])cc1,-16.5,-8.4%,10µM*,?,-39.0%,-6.2
O=C(Nc1cccc2ccccc12)N1CC=C(c2ccccc2)CC1,1.9,16.1%,44.7µM*,-16.5%,1.0%,7.6
CCc1cc(/C(Cc2ccccn2)=N\Nc2ccccc2)c(O)cc1O,7.3,?,2.51µM*,?,50.1µM*,-16.6
COC(=O)c1ccc(NC(=O)c2ccc3c(c2)NC(=O)C2CCCN32)cc1 (configuration not stated),·,·,10µM*,·,50.1µM*,·
O=C(C1=C(O)C(=O)N(CCc2ccccc2)C1c1cccs1)c1ccco1 (configuration not stated),-2.2,5.9%,50.1µM*,-18.6%,?,-0.4
c1cc2c3c(cccc3c1)NC1(CCCC1)N2,-7.2,-16.4%,·,?,·,9.6
O=C(COC(=O)c1cc(-c2ccco2)nc2ccccc12)NCc1ccc2c(c1)OCO2,-17.7,22.8%,12.6µM*,-13.7%,-9.2%,-5.4
COc1ccc(-c2nc(-c3cccs3)c(-c3cccs3)[nH]2)cc1O,?,-38.7%,?,?,44.7µM*,?
O=C(C[C@H]1C[C@H](C(=O)N2CCOCC2)[C@@]2(CCC3CCCC3)c3[nH]c4cc(-c5ccco5)ccc4c3CCN2C1=O)NCCCn1ccnc1,-18.0,?,·,56.2µM*,·,-24.5
COC(C(=O)Nc1ccnn1C1CCN(Cc2ccc(C)s2)CC1)c1ccccc1 (configuration not stated),-2.9,25.5%,55.4%,-27.9%,-1.8%,2.0

# Screening results as filed in PubChem.
